In PubChem BioAssay (NCATS) one finds Potency, activity change, negative = inhibition and activity, negative = inhibition data, which are given here for 33 compounds.

“And” between values parts separate entries of the source, which are not always exact repeats. Equal entries are not always repeated. Unmarked numbers belong to inactive results. Inconclusive results are not listed. The source made the active and inactive calls.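 Rule for the calls, unless noted: active = compounds whose dose series gives a full or clear partial fitted curve of increased nuclear translocation; inconclusive = weak partial curve or effect only at the top dose; inactive = no dose-dependent translocation response.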 Residues, ends and D or L forms follow the SMILES beside them. *: point of attachment. Cbz = O=C(OCc1ccccc1)*

Glucocorticoid receptor (Homo sapiens), sequence (P04150 whole entry, looked up): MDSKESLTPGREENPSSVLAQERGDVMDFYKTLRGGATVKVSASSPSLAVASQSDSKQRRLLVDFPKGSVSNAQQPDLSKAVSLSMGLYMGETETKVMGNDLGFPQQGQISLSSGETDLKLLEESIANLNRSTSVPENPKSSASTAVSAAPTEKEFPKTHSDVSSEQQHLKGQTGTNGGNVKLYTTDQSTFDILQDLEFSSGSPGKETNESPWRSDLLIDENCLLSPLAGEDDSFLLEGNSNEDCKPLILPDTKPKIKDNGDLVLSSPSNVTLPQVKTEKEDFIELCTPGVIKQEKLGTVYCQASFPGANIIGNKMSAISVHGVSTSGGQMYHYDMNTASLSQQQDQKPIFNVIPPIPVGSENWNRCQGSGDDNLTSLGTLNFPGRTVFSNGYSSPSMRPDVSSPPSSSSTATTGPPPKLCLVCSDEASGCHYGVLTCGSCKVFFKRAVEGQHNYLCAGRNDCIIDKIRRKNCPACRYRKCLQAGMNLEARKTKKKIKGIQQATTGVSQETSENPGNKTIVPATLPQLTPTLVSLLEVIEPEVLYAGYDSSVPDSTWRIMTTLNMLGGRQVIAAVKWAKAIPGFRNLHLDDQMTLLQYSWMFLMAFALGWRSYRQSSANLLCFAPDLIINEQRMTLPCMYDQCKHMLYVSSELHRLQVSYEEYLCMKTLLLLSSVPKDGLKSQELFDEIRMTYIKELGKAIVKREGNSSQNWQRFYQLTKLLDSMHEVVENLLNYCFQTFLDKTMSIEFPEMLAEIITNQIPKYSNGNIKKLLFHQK

In one assay the target is Cytochrome P450 1A2 (Homo sapiens) (UniProt P05177). Description: p450-cyp1a2 (AID 410; calls by dose curve; note: potency is the fitted concentration of half-maximal effect;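 for activity change, negative = inhibition: -100% = full effect of reference inhibitor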). The following applies: recombinant CYP1A2, luciferin-ME demethylation, luminescence; series mostly up to 57 µM. An outline of the steps: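 20nM CYP1A2, 100uM Luciferin-ME (=Km), 100mM KPO4; cpd 10 min RT; +NADPH regen, 60 min RT; stop/detect 20 min; luminescence. Normalized to furafylline 57 uM = full inhibition.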
Cytochrome P450 1A2 (Homo sapiens), sequence (P05177 whole entry, looked up): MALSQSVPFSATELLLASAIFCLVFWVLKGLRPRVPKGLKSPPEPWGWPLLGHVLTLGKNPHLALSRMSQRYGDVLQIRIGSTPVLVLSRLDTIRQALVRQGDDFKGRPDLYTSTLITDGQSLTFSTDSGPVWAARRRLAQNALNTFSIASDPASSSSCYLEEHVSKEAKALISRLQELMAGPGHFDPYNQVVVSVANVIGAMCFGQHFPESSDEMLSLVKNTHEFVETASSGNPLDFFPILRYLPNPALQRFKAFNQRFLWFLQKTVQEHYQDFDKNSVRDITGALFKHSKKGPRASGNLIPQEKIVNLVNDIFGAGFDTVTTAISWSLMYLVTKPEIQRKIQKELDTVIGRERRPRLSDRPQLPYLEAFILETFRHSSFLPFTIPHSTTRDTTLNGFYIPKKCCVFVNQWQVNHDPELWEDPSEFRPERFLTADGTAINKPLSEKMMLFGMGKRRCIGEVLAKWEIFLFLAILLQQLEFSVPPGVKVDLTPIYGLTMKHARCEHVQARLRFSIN
On to `CCCCCCCCCCCCCCC[C@H](O)[C@H](N)CO`, for which the Potency result is “inactive”.

As for `Oc1ccc(Cn2cc[nH]c2=S)cc1`, the Potency is 6.31 µM (active).

Turning to `C=CC[C@H](N)C(=O)O`, the Potency result was “inactive”.

For `CCN(CC)CCCCCCCCOC(=O)c1cc(OC)c(OC)c(OC)c1`, the Potency result was “inactive”.

With `COc1ccccc1N1CCN(CCCCN2C(=O)c3ccccc3C2=O)CC1`, the Potency entry was “inactive”.

For the compound `COc1ccc(CCN(C)CCc2ccc(OC)c(OC)c2)cc1OC`, the Potency result is “inactive”.

Regarding `C[C@](Cc1ccc(O)c(O)c1)(NN)C(=O)O`, the Potency is 31.6 µM (active).

In the case of `CC(C)[C@H](NC(=O)OCc1ccccc1)C(=O)N[C@H](C=O)Cc1ccccc1` (Cbz-Val-Phe-aldehyde), the Potency entry was “inactive”.

`Cc1cccc(C(=O)NCN2CCN(c3ccccc3C#N)CC2)c1`: the Potency is 15.8 µM (active) and 20 µM (active).

With `O=c1onc2cnc3ccccc3n12`, the Potency was 12.6 µM (active) and 2.51 µM (active).

With `O=C(O)Cc1c[nH]c2ccc(O)cc12`, the Potency result is “inactive”.

For `Cc1nc(N=Nc2ccc(C(=O)O)cc2)c(COP(=O)(O)O)c(C=O)c1O`, the Potency entry is “inactive”.

Tested on in another assay: not listed separately
The experiment in a line: NFAT Signaling Pathway (AID 444; active = well fitted curve in either direction with a large enough effect, not every such curve was filed as active;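 note: carbachol stimulus at about its EC50 of 1 µM final; % is set by controls: 0 for no effect and ±100 for the full control effect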). The following applies: Jurkat NFAT-bla M1, carbachol, beta-lactamase ratio, 5 h; at 38 µM (top of the series) unless noted. The essentials: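 Jurkat cells with NFAT-driven β-lactamase reporter and co-expressed M1 receptor, stimulated with carbachol (final 1 uM, ~EC50), compound titration, 5 h at 37 °C. CCF4 loaded 1 h at RT; 460/530 nm ratio gave %activity and AC50.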
Consider `CN1CCN(c2nc3cc(C(F)(F)F)ccc3n3cccc23)CC1`, for which the activity change, negative = inhibition is 28.4%.

For `O=C(O)C1=CCCNC1`, the activity change, negative = inhibition was 3.92%.

Consider `O=S(=O)(c1cccc2c(Cl)cccc12)N1CCCNCC1`, for which the activity change, negative = inhibition was 3.5%.

Consider `CNc1cc(NS(=O)(=O)c2ccc(N)cc2)nc(NC)n1`, for which the activity change, negative = inhibition was 3.2%.

Regarding `CNC(=O)c1cc2c(cn1)[nH]c1ccccc12`, the activity change, negative = inhibition is -1.62%.

Regarding `CC(C)(CO)Cc1cc(C(C)(C)C)c(O)c(C(C)(C)C)c1`, the activity change, negative = inhibition is -10.6%.

As for `N=C(N)c1ccc(N)cc1`, the activity change, negative = inhibition is 5.12%.

With `NC(=Nc1ccccc1)NC(=O)c1nc(Cl)c(N)nc1N`, the activity change, negative = inhibition is 21.6%.

With `NCCCCN`, the activity change, negative = inhibition is -2.09%.

Consider `N=C(N)c1ccccc1`, for which the activity change, negative = inhibition was -2.62%.

On to `N=C(N)SCCc1cnc[nH]1`, for which the activity change, negative = inhibition is -4.42%.

Regarding `COc1ccccc1N1CCN(CCCCNC(=O)c2ccc3ccccc3c2)CC1`, the activity change, negative = inhibition was -13.3%.

Consider `CCN(c1nc(N)c(C(=O)N=C(N)N)nc1Cl)C(C)C`, for which the activity change, negative = inhibition was -3.34%.

As for `COc1cc(CC(=O)O)ccc1O`, the activity change, negative = inhibition was 6.22%.

For `C#CCn1c(=O)c2c(ncn2C)n(C)c1=O`, the activity change, negative = inhibition is 5.67%.

For `Nc1ncnc2c1ncn2C1CCCC1`, the activity change, negative = inhibition is 11.8%.

On to `Cn1ccnc1`, for which the activity change, negative = inhibition is -1.47%.

`Cn1c(=O)c2[nH]c(C3CCCC3)nc2n(C)c1=O`: the activity change, negative = inhibition was 3.19%.

Regarding `O=[N+]([O-])c1cccc2c(Br)[nH]nc12`, the activity change, negative = inhibition was -9.63%.

With `CC(N)=O`, the activity change, negative = inhibition was -6.62%.

Consider `COc1ccc2c(c1)c(CC(=O)O)c(C)n2Cc1ccc(Cl)cc1`, for which the activity change, negative = inhibition is -4.65%.

On to `CCCCCCCCCCCCCCC[C@H](O)[C@H](N)CO`, for which the activity change, negative = inhibition was 0.212%.

On to `Oc1ccc(Cn2cc[nH]c2=S)cc1`, for which the activity change, negative = inhibition was 3.63%.

Consider `C=CC[C@H](N)C(=O)O`, for which the activity change, negative = inhibition was 2.66%.

With `CCN(CC)CCCCCCCCOC(=O)c1cc(OC)c(OC)c(OC)c1`, the activity change, negative = inhibition is -83.6% (active).

Turning to `COc1ccccc1N1CCN(CCCCN2C(=O)c3ccccc3C2=O)CC1`, the activity change, negative = inhibition was -20.4%.

For the compound `COc1ccc(CCN(C)CCc2ccc(OC)c(OC)c2)cc1OC`, the activity change, negative = inhibition was -20.2%.

`C[C@](Cc1ccc(O)c(O)c1)(NN)C(=O)O`: the activity change, negative = inhibition is 8.6%.

For the compound `CC(C)[C@H](NC(=O)OCc1ccccc1)C(=O)N[C@H](C=O)Cc1ccccc1` (Cbz-Val-Phe-aldehyde), the activity change, negative = inhibition is -9.23%.

Consider `Cc1cccc(C(=O)NCN2CCN(c3ccccc3C#N)CC2)c1`, for which the activity change, negative = inhibition was -27.4%.

As for `O=c1onc2cnc3ccccc3n12`, the activity change, negative = inhibition was 1.27%.

In the case of `O=C(O)Cc1c[nH]c2ccc(O)cc12`, the activity change, negative = inhibition was 6.87%.

On to `Cc1nc(N=Nc2ccc(C(=O)O)cc2)c(COP(=O)(O)O)c(C=O)c1O`, for which the activity change, negative = inhibition was 7.15%.

Tested on in a further assay: not listed separately
The experiment in a line: Stat Signaling Pathway (AID 446; active = well fitted curve in either direction with a large enough effect, not every such curve was filed as active;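 note: ME-180 cervical cancer cells given 40 pM IL-6 alongside compound; SIE-controlled beta-lactamase reporter measured as 460/530 nm FRET emission ratio; % is set by controls: 0 for no effect and ±100 for the full control effect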). The following applies: ME-180 (cervical carcinoma) SIE beta-lactamase reporter, IL-6 stimulated, 5 h; at 38 µM (top of the series) unless noted. An outline of the steps: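 FRET read-out (405 nm excitation, 460/530 nm emission) of a beta-lactamase reporter under a STAT-inducible element in ME-180 cervical carcinoma cells. Cells with compound receive 40 pM IL-6 for 5 h. Values are normalised to AC90 stimulation and AC90 JAK-inhibitor controls.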
In the case of `O=S(=O)(c1cccc2c(Cl)cccc12)N1CCCNCC1`, the activity, negative = inhibition was -1.55%.

On to `CNC(=O)c1cc2c(cn1)[nH]c1ccccc12`, for which the activity, negative = inhibition was 31.1%.

Turning to `CC(C)(CO)Cc1cc(C(C)(C)C)c(O)c(C(C)(C)C)c1`, the activity, negative = inhibition is -24.1%.

For `N=C(N)c1ccccc1`, the activity, negative = inhibition is 8.11%.

In the case of `CCN(c1nc(N)c(C(=O)N=C(N)N)nc1Cl)C(C)C`, the activity, negative = inhibition was -24.1%.

`C#CCn1c(=O)c2c(ncn2C)n(C)c1=O`: the activity, negative = inhibition was 16.8%.

Regarding `Nc1ncnc2c1ncn2C1CCCC1`, the activity, negative = inhibition was 8.7%.

Take `CC(N)=O`: the activity, negative = inhibition is 13.9%.

For the compound `COc1ccccc1N1CCN(CCCCN2C(=O)c3ccccc3C2=O)CC1`, the activity, negative = inhibition is 19%.

In the case of `Cc1nc(N=Nc2ccc(C(=O)O)cc2)c(COP(=O)(O)O)c(C=O)c1O`, the activity, negative = inhibition was -19.4%.

A further assay concerns the target Glucocorticoid receptor (Homo sapiens) (UniProt P04150). The experiment in a line: GR-GFP Redistribution (AID 450). Note: potency is the fitted concentration of half-maximal effect. The following applies: U2OS GR-GFP nuclear translocation, laser cytometry, 2 h.
In the case of `CN1CCN(c2nc3cc(C(F)(F)F)ccc3n3cccc23)CC1`, the Potency was above 46 µM.

Turning to `O=C(O)C1=CCCNC1`, the Potency was above 46 µM.

As for `O=S(=O)(c1cccc2c(Cl)cccc12)N1CCCNCC1`, the Potency is above 46 µM.

Turning to `CNc1cc(NS(=O)(=O)c2ccc(N)cc2)nc(NC)n1`, the Potency is above 46 µM.

Regarding `CNC(=O)c1cc2c(cn1)[nH]c1ccccc12`, the Potency was above 46 µM.

Take `CC(C)(CO)Cc1cc(C(C)(C)C)c(O)c(C(C)(C)C)c1`: the Potency is above 46 µM.

With `N=C(N)c1ccc(N)cc1`, the Potency is above 46 µM.

Consider `NC(=Nc1ccccc1)NC(=O)c1nc(Cl)c(N)nc1N`, for which the Potency was above 46 µM.

As for `NCCCCN`, the Potency is above 46 µM.

`N=C(N)SCCc1cnc[nH]1`: the Potency was above 46 µM.

In the case of `COc1ccccc1N1CCN(CCCCNC(=O)c2ccc3ccccc3c2)CC1`, the Potency is > 46 µM and > 20.6 µM.

On to `COc1cc(CC(=O)O)ccc1O`, for which the Potency is above 46 µM.

With `C#CCn1c(=O)c2c(ncn2C)n(C)c1=O`, the Potency is above 46 µM.

Consider `Nc1ncnc2c1ncn2C1CCCC1`, for which the Potency was above 46 µM.

Turning to `Cn1ccnc1`, the Potency is above 46 µM.

Consider `Cn1c(=O)c2[nH]c(C3CCCC3)nc2n(C)c1=O`, for which the Potency was above 46 µM.

With `O=[N+]([O-])c1cccc2c(Br)[nH]nc12`, the Potency was above 46 µM.

For `CC(N)=O`, the Potency is above 46 µM.

Consider `COc1ccc2c(c1)c(CC(=O)O)c(C)n2Cc1ccc(Cl)cc1`, for which the Potency is above 46 µM.

As for `CCCCCCCCCCCCCCC[C@H](O)[C@H](N)CO`, the Potency was above 46 µM.

Take `Oc1ccc(Cn2cc[nH]c2=S)cc1`: the Potency is above 46 µM.

For `C=CC[C@H](N)C(=O)O`, the Potency is above 46 µM.

Regarding `CCN(CC)CCCCCCCCOC(=O)c1cc(OC)c(OC)c(OC)c1`, the Potency was above 46 µM.

As for `COc1ccccc1N1CCN(CCCCN2C(=O)c3ccccc3C2=O)CC1`, the Potency was above 46 µM.

For `COc1ccc(CCN(C)CCc2ccc(OC)c(OC)c2)cc1OC`, the Potency is above 46 µM.

As to `C[C@](Cc1ccc(O)c(O)c1)(NN)C(=O)O`, the Potency is above 46 µM.

`CC(C)[C@H](NC(=O)OCc1ccccc1)C(=O)N[C@H](C=O)Cc1ccccc1` (Cbz-Val-Phe-aldehyde): the Potency is above 46 µM.

With `Cc1cccc(C(=O)NCN2CCN(c3ccccc3C#N)CC2)c1`, the Potency is above 46 µM.

`O=c1onc2cnc3ccccc3n12`: the Potency was above 46 µM.

Regarding `O=C(O)Cc1c[nH]c2ccc(O)cc12`, the Potency was above 46 µM.

For `Cc1nc(N=Nc2ccc(C(=O)O)cc2)c(COP(=O)(O)O)c(C=O)c1O`, the Potency is above 46 µM.
